# Pf apPOL inh = Pf-apPOL DNA polymerase inhibition. AID 1794808. hit rate 0.25% among 210,000. inhibition, % at 10 µM. Recombinant Pf-apPOL, molecular beacon fluorescence, 1.5 h
# mHTT-CaM PPI inh = disrupts binding of mutant huntingtin to calmodulin | P42858 | inhibition, % at 15 µM | AID 1671202 | hit rate 3.6% among 190,000 | AlphaScreen His-mHTT/GST-CaM binding, luminescence;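 further: 0% = both proteins with DMSO and 100% = one protein alone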
# * = called active by the depositor; . = not tested or not shown. A selection: hits, their analogues and other compounds. The true share with any hit is near 3.5%. No stated cut-off is given here; in the data, active means inhibition above about 50%; inactive means the rest.
SMILES,Pf apPOL inh,mHTT-CaM PPI inh
Cc1cccc(NC(c2ccc(Br)cc2)c2ccc3cccnc3c2O)n1 (centres undefined),4,97*
O=c1[nH]c(=O)n(-c2ccc(F)cc2)c(O)c1C=C1C=Nc2ccc(Br)cc21,1,3
COc1cc(OC)c2c(-c3ccccc3)cc(=O)oc2c1C(CCN1CCCCC1)c1ccc2c(c1)OCO2 (centres undefined),-8,99*
CCCN1C(=O)/C(=C\c2nc3ccccc3c(=O)n2-c2ccccc2OC)c2ccccc21,1,56*
COCCNC(=O)c1cc2c(n1C)CCN(Cc1cccc(OC)c1)C2,-1,21
CCC(=O)Nc1ccc(NC(=O)COc2cccc(C)c2)cc1,-3,-2
CC(O)CNC(=O)c1cnn2c(-c3ccc(C(C)C)cc3)ccnc12 (centres undefined),-1,-12
COC(=O)c1ccc(N2C(c3cccc(OC)c3)=Cc3ccc(F)cc3C2c2c(C)[nH]c3ccccc23)cc1 (centres undefined),1,2
O=C(O)C1=CC(=C(c2ccc(O)c(C(=O)O)c2)c2ccc(O)c(C(=O)O)c2)C=CC1=O,92*,.
CS(=O)(=O)N1CCC(C(=O)NCCCN2CCN(c3ccccc3)CC2)CC1,-10,-13
COc1ccc(NC(=O)c2ccccc2Cl)c(OC)c1,3,-7
O=C(CCCc1ccccc1)N1CCCn2nc(-c3ccc(Cl)cc3)cc2C1,0,88*
O=[N+]([O-])c1ccc(NCCNS(=O)(=O)Cc2ccccc2)cc1,-4,6
Nc1nc(-c2ccc(-c3ccccc3)cc2)cs1,0,45
COC(=O)c1sccc1NN=C(C)c1ccc(NC(=O)C(Cl)Cl)cc1,-6,.
COc1cc(C=CC(=O)c2cccc(O)c2)cc2c1OCCO2,-6,22
CC1=C(C(=O)Nc2cccnc2)C(c2ccc(C)cc2)n2nc(SCc3ccccc3)nc2N1 (centres undefined),-7,-3
COc1cc(/C=C2\C(=O)NC(=O)N(c3ccccc3C)C2=O)cc(OC)c1OC,-2,3
CCN(CC)c1ccc(NC(=O)c2csc(-c3ccc(C)n3C)n2)c(C)c1,4,8
CC1(C)C(C=C(Cl)Cl)C1C(=O)Nc1sc2c(c1C#N)CCC2 (centres undefined),-1,1
O=C(COc1ccc(F)cc1)N1CCC(CCOc2ccncc2)CC1,0,6
COc1ccc(C(NC(=O)C(C)C)c2ccc3cccnc3c2O)cc1 (centres undefined),10,100*
O=C(Nc1ccc(F)cc1)C1CCN(c2cc(C(=O)N3CCCC3)ccn2)CC1,1,4
CCOc1ccc(-n2c(SCC(=O)Nc3ccc(C)cc3)nc3c(c2=O)SCC3)cc1,2,12
Fc1ccccc1-c1nc(-c2cccc(-c3ccn[nH]3)c2)no1,2,9
SMILES,Pf apPOL inh,mHTT-CaM PPI inh
COCCn1cc2c3c(cccc31)CN(C(=O)c1ccccc1)CC2,-2,40
Cn1c(SCC(=O)n2c3c(c4ccccc42)CCCC3)nnc1-c1ccc(N)cc1,-3,16
CCCC(=O)Nc1nc(-c2ccccc2)cs1,-6,4
O=C(O)c1cccc2c1NC(c1cccc(Br)c1)C1CC=CC21 (centres undefined),3,92*
CCc1ccc(N2CCN(C(=O)C(C)C)C(C)C2=O)cc1 (centres undefined),-1,-6
CCN(CC)Cc1c(O)c(CN(CC)CC)c2oc(-c3ccccc3)cc(=O)c2c1O,5,100*
COc1ccc(OC)c(Nc2nc(-c3ccncc3)cs2)c1,-10,6
COc1ccccc1NC(=O)N1CCCC2(C1)Nc1ccccc1NC2=NC(C)(C)C (centres undefined),-4,67*
CCOc1ccccc1C(=O)N1CCN(c2ccc(Cl)cc2)CC1,1,17
CCOc1cccc2c1OC(c1ccc(OC)c(OC)c1)N1N=C(c3ccc(C)o3)CC21 (centres undefined),-16,63*
COc1ccc(C(CC(=O)N2CCCC(C)C2)c2c(O)cc(OC)cc2OC)cc1 (centres undefined),-7,15
COc1ccc(-n2nc3ccc(NC(=O)c4ccccc4[N+](=O)[O-])cc3n2)cc1,0,9
COc1ccc(N2CCN(CC(O)COC3CCC(C(C)(C)C)CC3)CC2)cc1 (centres undefined),-3,34
CCOc1c(Br)cc(C2Nc3ccc([N+](=O)[O-])cc3C3C=CCC32)cc1OC (centres undefined),-5,58*
CCOc1ccc(S(=O)(=O)N2CCC(c3nc(C(=O)N4CCCC4)c(C)o3)CC2)cc1,-7,-2
COc1ccc(/C=C2\C(=O)c3ccc(C(=O)O)cc3C2=O)cc1OC,-10,3
O=S(=O)(c1ccc2c(c1)CCC2)N1CCN(C2=NC=CN3CCN=C23)CC1,-13,8
CN(C)c1cccc(C(=O)Nc2ccc3ncnc(N4CCCC4)c3c2)c1,9,76*
O=C(Nc1cccn2ncnc12)c1ccccc1C(F)(F)F,0,-1
Oc1ccc(CNc2ccc3cn[nH]c3c2)cc1,-4,10
O=C(Nc1cc(Cl)cc(Cl)c1)c1cc(S(=O)(=O)NCc2ccco2)ccc1F,-6,11
O=C(Nc1nccs1)C1COc2ccccc2O1 (centres undefined),13,-3
COc1cc(Cl)c(NC(=O)C2CCCN(c3nccc4sccc34)C2)c(OC)c1 (centres undefined),3,60*
CCC(=O)Nc1cccc(-c2noc(C3CCCN(C(=O)c4ccccc4C)C3)n2)c1 (centres undefined),-4,5
COc1ccc(S(=O)(=O)N=C2C=C(Nc3ccc(C)cc3)C(=O)c3ccccc32)cc1,-3,75*
SMILES,Pf apPOL inh,mHTT-CaM PPI inh
O=C1NC(c2ccc3c(c2)OCO3)Nc2sc3c(c21)CCCC3 (centres undefined),-8,1
CCCCCCN1C[C@H](n2cc(C3CC3)nn2)[C@@H](O)C[C@@H]1c1ccccc1,0,99*
COc1ccc(-c2csc(Nc3ccc(NC(C)=O)cc3)n2)cc1,0,60*
O=C1C=C/C(=C/c2ccc(Br)o2)O1,.,5
COc1cccc(-c2noc(C3CCCN3C(=O)Nc3cccc(F)c3)n2)c1 (centres undefined),-3,-12
Cc1cc(Cl)cc2c3c([nH]c12)CCC(NC(=O)C1CCCC1)C3 (centres undefined),-4,49
NC(=O)c1nccn1Cc1ccccc1,2,-1
O=C1C=CC(=NOC(=O)c2ccc([N+](=O)[O-])cc2)C=C1,-10,7
COc1ccc(C(=O)N2CCc3cn(C)c4cccc(c34)C2)c(OC)c1,-2,47
CCOC(=O)C=CCOc1ccc2oc(-c3ccccc3)c(C(=O)OCC)c2c1,-7,-43
Cc1nc(C(=O)NCc2ccc(N3CCCC3)cc2)c(C)n1C1CCN(C)CC1,1,55*
CCN(CC)S(=O)(=O)c1ccc(OC)c(NC(=O)Cc2ccc(Cl)cc2)c1,-3,-6
CCn1cc2c3c(cccc31)CN(C(=O)Nc1cccc(C(=O)OC)c1)CC2,-2,1
O=C(Nc1ccccn1)c1c(O)c2cccc3c2n(c1=O)CCC3,0,8
COc1ccc(-c2ccccc2)cc1NCc1cc(OC)c(O)c([N+](=O)[O-])c1,3,66*
Cc1cc(-c2nnc(NC(=O)C3CCCN(S(=O)(=O)c4cccs4)C3)o2)nn1C (centres undefined),-8,51*
CCC(C)NS(=O)(=O)c1ccc2[nH]c3c(c2c1)CCCC3 (centres undefined),-2,27
CNC(=O)C1CCc2sc(C(=O)N3CCOCC3)cc2C1 (centres undefined),-2,-2
CCCC(=O)N1CCC(O)(c2ccccc2)C(N2CCCC2)C1 (centres undefined),-11,6
O=C(CC(c1ccccc1)c1ccccc1)NCCn1nc(-c2ccco2)ccc1=O,32,69*

# Screening data: PubChem BioAssay, University of Kansas High Throughput Screening Laboratory
